Our source for the inhibition values is ChEMBL document CHEMBL1961873, “Compounds: GSK PKIS; Assays: Nanosyn kinase panel” (2012).

Test [1] addresses High affinity nerve growth factor receptor (Homo sapiens) (UniProt P04629). The note with it: at 1 µM.
Test [2] deals with BDNF/NT-3 growth factors receptor (Homo sapiens) (UniProt Q16620). The conditions noted are these: at 0.1 µM.
Test [3] has the same target. The conditions noted are these: at 1 µM.
Test [4] addresses NT-3 growth factor receptor (Homo sapiens) (UniProt Q16288). The conditions noted are these: at 0.1 µM.
Test [5] has the same target. The note with it: at 1 µM.
The target of test [6] is T1, Tyrosine-protein kinase TXK (Homo sapiens) (UniProt P42681).
T1 sequence (whole entry): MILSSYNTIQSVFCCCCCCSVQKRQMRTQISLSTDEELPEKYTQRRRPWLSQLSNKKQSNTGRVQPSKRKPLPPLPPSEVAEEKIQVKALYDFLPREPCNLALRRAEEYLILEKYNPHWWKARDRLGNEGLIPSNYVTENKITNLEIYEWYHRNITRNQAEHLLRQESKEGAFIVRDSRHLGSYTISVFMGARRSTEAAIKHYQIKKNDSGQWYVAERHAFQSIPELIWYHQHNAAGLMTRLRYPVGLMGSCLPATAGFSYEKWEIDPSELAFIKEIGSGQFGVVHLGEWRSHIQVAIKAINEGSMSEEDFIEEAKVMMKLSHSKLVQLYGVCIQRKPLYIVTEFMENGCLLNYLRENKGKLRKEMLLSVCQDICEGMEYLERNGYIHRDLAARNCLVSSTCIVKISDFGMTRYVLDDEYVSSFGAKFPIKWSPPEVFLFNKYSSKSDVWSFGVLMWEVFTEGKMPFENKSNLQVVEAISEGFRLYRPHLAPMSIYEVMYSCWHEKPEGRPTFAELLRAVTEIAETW
The conditions noted are these: at 0.1 µM.

Test [7] has as its target T1, Tyrosine-protein kinase TXK (Homo sapiens). The note with it: at 1 µM.
Test [8] addresses Non-receptor tyrosine-protein kinase TYK2 (Homo sapiens) (UniProt P29597). The conditions noted are these: at 0.1 µM.
Test [9] deals with T2, Dual specificity protein kinase TTK (Homo sapiens) (UniProt P33981).
T2 sequence (whole entry): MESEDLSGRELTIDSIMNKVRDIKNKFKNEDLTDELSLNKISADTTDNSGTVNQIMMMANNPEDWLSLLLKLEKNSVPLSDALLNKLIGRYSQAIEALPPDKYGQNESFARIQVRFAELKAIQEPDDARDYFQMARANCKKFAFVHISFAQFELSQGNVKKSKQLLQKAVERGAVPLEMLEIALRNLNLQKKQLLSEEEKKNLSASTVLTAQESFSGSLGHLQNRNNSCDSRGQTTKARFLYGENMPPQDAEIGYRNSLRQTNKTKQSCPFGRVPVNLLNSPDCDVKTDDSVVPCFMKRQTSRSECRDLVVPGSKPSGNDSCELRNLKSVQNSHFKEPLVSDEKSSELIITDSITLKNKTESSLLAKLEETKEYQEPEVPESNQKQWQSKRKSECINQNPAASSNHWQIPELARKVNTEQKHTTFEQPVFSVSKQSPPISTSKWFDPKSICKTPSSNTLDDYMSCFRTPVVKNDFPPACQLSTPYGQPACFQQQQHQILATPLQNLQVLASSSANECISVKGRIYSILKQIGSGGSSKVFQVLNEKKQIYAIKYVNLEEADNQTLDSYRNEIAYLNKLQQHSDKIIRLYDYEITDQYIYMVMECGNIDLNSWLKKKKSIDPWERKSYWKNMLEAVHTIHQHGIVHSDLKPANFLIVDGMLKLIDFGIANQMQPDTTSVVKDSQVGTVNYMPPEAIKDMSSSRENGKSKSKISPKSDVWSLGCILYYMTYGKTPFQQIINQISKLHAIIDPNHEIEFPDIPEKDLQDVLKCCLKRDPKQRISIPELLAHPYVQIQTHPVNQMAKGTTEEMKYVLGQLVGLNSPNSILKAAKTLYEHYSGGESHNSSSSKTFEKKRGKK
The note with it: at 1 µM.

The target in test [10] is T3, Aurora kinase A (Homo sapiens) (UniProt O14965).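 Also: each reported value is a mean percent inhibition of Aurora-A.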
T3 sequence (whole entry): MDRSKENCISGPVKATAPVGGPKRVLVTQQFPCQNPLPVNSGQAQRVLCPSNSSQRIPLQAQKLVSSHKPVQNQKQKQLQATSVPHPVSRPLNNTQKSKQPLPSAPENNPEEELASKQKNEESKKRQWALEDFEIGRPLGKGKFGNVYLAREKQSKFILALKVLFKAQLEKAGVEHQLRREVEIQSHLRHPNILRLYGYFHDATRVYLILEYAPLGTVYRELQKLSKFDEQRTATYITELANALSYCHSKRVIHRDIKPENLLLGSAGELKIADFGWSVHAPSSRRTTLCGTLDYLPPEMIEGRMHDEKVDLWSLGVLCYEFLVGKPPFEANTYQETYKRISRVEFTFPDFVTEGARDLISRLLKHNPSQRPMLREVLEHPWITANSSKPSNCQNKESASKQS
The note with it: at 0.1 µM.

Molecules are shown by their SMILES. Several values for one entry are separate records, joined by “and”; a condition that tells them apart may be missing. Equal entries are not always repeated.

Chain of High affinity nerve growth factor receptor (Homo sapiens) (P04629 33-796 limits assumed): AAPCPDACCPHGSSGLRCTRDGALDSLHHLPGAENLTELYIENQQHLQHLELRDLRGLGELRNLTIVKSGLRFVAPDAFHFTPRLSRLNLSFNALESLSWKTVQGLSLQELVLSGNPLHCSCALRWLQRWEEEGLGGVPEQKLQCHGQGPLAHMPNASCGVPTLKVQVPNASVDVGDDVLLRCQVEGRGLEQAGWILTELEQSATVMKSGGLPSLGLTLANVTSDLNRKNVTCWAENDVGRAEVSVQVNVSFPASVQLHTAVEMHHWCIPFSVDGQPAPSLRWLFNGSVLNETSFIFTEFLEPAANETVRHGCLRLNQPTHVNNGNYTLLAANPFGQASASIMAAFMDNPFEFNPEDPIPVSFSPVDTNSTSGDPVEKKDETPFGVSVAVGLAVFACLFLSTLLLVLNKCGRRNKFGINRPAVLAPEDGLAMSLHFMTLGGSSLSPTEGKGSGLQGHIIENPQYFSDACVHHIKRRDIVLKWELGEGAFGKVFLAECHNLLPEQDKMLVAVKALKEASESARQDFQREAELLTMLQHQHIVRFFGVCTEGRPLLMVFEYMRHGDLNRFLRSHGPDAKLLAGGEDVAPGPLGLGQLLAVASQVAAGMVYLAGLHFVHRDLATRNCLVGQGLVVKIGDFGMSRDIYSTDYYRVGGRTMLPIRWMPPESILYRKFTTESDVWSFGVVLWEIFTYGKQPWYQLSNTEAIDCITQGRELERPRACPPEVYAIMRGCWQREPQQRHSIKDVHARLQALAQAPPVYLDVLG
Chain of BDNF/NT-3 growth factors receptor (Homo sapiens) (Q16620 32-822 limits assumed): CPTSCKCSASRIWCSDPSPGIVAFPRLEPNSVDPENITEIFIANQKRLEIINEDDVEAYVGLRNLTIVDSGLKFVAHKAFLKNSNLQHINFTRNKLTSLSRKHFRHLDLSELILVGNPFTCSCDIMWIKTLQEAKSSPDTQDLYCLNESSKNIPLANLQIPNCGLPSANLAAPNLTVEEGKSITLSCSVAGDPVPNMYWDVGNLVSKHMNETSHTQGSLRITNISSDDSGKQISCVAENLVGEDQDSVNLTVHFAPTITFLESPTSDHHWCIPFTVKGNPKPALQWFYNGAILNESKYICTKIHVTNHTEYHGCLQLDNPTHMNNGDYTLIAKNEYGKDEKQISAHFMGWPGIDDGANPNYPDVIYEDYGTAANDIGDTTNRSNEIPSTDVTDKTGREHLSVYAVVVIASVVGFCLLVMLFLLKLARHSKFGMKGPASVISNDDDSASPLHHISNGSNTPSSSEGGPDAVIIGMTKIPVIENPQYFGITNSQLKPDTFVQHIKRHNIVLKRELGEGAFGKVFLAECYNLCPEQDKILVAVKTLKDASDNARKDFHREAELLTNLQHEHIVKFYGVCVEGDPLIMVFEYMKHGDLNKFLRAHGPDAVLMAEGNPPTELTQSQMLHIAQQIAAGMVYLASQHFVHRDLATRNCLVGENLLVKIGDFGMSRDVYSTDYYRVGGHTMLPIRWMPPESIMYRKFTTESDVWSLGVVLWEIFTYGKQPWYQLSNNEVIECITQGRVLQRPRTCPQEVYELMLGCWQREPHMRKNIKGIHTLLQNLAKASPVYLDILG
Chain of Non-receptor tyrosine-protein kinase TYK2 (Homo sapiens) (P29597 whole entry): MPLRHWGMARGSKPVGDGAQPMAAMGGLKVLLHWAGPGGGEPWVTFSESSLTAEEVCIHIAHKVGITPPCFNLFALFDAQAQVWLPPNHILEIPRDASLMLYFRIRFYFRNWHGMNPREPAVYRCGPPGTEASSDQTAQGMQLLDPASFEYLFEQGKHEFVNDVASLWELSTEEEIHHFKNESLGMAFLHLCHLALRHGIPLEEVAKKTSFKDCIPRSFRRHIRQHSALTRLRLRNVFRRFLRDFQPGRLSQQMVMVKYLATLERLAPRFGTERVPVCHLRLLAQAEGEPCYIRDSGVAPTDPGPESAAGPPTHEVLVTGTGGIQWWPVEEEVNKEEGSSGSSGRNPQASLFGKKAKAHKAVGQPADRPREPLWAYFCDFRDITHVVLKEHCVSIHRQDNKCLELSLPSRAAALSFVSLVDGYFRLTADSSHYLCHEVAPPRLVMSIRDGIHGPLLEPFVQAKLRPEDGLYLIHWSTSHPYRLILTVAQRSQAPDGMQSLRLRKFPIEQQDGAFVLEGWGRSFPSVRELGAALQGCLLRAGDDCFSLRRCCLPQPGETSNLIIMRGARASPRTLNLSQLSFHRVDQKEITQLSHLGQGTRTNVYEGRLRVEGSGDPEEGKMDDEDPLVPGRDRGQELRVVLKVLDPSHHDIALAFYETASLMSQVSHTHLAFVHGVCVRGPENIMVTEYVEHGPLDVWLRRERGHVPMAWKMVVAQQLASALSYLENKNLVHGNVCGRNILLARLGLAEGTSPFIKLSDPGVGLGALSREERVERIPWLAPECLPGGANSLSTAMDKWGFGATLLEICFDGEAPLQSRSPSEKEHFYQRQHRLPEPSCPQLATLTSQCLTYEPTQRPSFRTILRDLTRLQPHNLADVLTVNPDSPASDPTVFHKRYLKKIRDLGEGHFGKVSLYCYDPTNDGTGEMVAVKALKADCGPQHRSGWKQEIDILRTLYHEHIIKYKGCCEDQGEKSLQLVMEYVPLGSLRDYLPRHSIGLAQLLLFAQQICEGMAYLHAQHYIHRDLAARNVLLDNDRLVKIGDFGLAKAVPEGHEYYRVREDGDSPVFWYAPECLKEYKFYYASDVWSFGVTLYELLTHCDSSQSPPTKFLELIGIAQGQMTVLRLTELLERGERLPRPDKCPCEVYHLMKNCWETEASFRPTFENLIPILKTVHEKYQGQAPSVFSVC
Chain of NT-3 growth factor receptor (Homo sapiens) (Q16288 32-839 limits assumed): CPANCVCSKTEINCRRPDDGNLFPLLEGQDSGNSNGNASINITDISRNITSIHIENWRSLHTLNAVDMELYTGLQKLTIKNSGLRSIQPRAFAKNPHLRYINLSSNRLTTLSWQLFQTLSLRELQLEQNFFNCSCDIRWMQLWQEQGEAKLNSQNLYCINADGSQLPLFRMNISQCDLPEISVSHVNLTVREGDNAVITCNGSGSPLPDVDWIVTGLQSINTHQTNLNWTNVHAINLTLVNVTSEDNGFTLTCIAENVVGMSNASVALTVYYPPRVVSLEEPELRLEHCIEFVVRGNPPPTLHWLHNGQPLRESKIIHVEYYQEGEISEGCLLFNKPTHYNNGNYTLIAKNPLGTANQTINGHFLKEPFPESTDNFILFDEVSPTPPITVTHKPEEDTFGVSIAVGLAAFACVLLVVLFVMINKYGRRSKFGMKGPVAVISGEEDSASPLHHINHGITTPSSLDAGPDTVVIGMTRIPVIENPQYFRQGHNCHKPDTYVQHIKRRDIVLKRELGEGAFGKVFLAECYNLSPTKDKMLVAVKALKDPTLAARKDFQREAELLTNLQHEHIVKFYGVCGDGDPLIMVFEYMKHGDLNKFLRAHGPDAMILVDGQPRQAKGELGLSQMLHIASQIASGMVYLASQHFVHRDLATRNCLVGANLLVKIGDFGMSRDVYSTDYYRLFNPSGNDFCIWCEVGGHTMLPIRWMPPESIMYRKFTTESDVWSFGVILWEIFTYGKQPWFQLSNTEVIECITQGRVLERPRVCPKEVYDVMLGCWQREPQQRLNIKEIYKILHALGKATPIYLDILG

Take `Cc1ccc(-c2cc3c(NC(=O)C4CC4)ncnc3o2)cc1`: the inhibition (commonly the relative decrease from the control value, in per cent) turned out to be 1.15% in test [1]; 1.73% in test [2]; 4.58% in test [3]; 2.91% in [4]; 4.4% in [5]; 3.92% in [6]. For the same compound, the inhibition was 8.76% in [7], -1.91% in [8], 10.2% in [9] and 3.75% in test [10].
`CCOc1ccc2c(-c3ccnc(Nc4cc(OC)cc(C(F)(F)F)c4)n3)cnn2n1`: the inhibition in [1] was 3.16%; in test [2], -1.33%; in test [3], 3.13%; in test [4], -1.23%; in [5] it was 4.94%; in test [6], 0.98%. The inhibition in test [7] is 3.69%; in test [8], -2.65%; in test [9], 8.93%; in [10] it was 0.65%.
`CS(=O)(=O)CCNCc1ccoc1-c1ccc2ncnc(Nc3ccc(OCc4ccccc4)cc3)c2c1`: the inhibition in [1] amounted to 1.88%; in test [2] it was 1.72%; in test [3], 4.41%; in [4], 2.02%; in test [5] it was 1.74%; in test [6], 0.41%. For the same compound, the inhibition worked out at 1.96% in [7], 1.14% in test [8], 5.58% in test [9] and 3.55% in test [10].
Take `CN(c1ccc(NC(=O)NCCN2CCOCC2)cc1)c1ccnc(Nc2ccc(CS(C)(=O)=O)cc2)n1`: the inhibition in [1] was 5.98%; in [2], 3.15%; in test [3], 8%; in [4] it was 1.78%; in test [5] it was 11.3%; in test [6], 16.9%. Also, the inhibition in test [7] was 57.7%; in test [8], -6.06%; in test [9] it was 7.72%; in test [10], 24.5%.
`N#Cc1cccc(Nc2ncc(-c3ccccc3)o2)c1`: the inhibition in test [1] was found to be 12.6%; in [2] it was 3.16%; in test [3], 26.5%; in test [4] it was 4.53%; in test [5], 25.1%; in [6], 1.62%. Besides, the inhibition in test [7] is 3.17%; in test [8], -5.06%; in test [9] it was 8.8%; in test [10] it was 1.03%.
On to `CC(C)c1ccc(-c2cc(-c3c[nH]nc3-c3ccccn3)ccn2)cc1`, for which the inhibition in test [1] is 2.9%; in test [2] it was 0.33%; in [3], 2.07%; in [4], 0.32%; in [5], 1.76%; in test [6], 2.1%. Also, the inhibition came out at 2.05% in [7], 0.66% in test [8], 11.3% in test [9] and 1.03% in [10].
On to `CCN1CCC(C(=O)Nc2n[nH]c3nnc(-c4cccc(F)c4F)cc23)CC1`, for which the inhibition in [1] is 4.28%; in test [2], 0.46%; in test [3], 1.47%; in [4], 2.09%; in test [5], 0.96%; in [6], -0.15%. Also, the inhibition in test [7] was found to be 1.19%; in test [8], 3.04%; in [9], 2.28%; in test [10], 2.41%.
Turning to `Cc1nnc(-c2cccc(-c3ccc(C(=O)NCC4CC4)cc3)c2)o1`, the inhibition in test [1] was determined as 1.38%; in test [2], 2.02%; in test [3], 4.55%; in test [4], 3.7%; in test [5] it was 3.95%; in test [6], 2.44%. Also, the inhibition in [7] was 3.16%; in [8] it was -5.67%; in [9], 0.98%; in test [10], 1.82%.
Take `Nc1nccc(-c2c(-c3ccc(F)cc3)ncn2C2CCNCC2)n1`: the inhibition in test [1] is -2.46% and 2.61%; in [2], -1.2% and 0.85%; in test [3], -0.92% and 0.76%; in test [4], -2.82% and 1.09%; in test [5], -1.78% and 1.96%; in test [6], -1.02% and 1.02%. Also, the inhibition is -0.81% and 3.65% in test [7]; 0.9% and -0.21% in test [8]; -1.76% and -0.14% in test [9]; -4.27% and 0.74% in [10].
Take `CN(C)CCNC(=O)Nc1ccc(N(C)c2ccnc(Nc3ccc(CS(C)(=O)=O)cc3)n2)cc1`: the inhibition in test [1] came to 7.1%; in [2] it was 2.82%; in test [3], 9.09%; in [4], 4.45%; in test [5], 11.9%; in [6], 8.39%. Besides, the inhibition in test [7] is 34.3%; in test [8], -2.14%; in [9], 11.4%; in [10], 13.7%.
Turning to `O=C(O[C@H]1CN[C@H](C#Cc2cc3ncnc(Nc4ccc5c(ccn5Cc5cc(F)ccc5F)c4)c3s2)C1)N1CCOCC1`, the inhibition in [1] was 0.61%; in [2], 1.99%; in test [3] it was 3.22%; in test [4] it was 2.18%; in test [5], 2.92%; in test [6], 3.8%. The inhibition in test [7] was 5.25%; in test [8] it was -1.85%; in [9] it was 9.66%; in test [10], 4.5%.
Take `COc1ccc(Nc2ncc(-c3ccccc3)o2)cc1OC`: the inhibition in test [1] amounted to 14.1%; in test [2] it was 2.88%; in test [3], 27.1%; in test [4] it was 2.7%; in [5], 27.1%; in test [6] it was 4.28%. The inhibition in test [7] worked out at 17.8%; in test [8], 0.66%; in [9], 1.06%; in test [10] it was 9.76%.
Take `CN1CCC(C(=O)Nc2n[nH]c3nc(-c4ccc(O)cc4)c(Br)cc23)CC1`: the inhibition was 1.2% and 2.04% in test [1]; 2.51% and 1.42% in test [2]; 3.32% and 2.74% in [3]; 3.04% and 2.59% in test [4]; 4.91% and 0.79% in [5]; -0.5% and 4.86% in test [6]. Besides, the inhibition is -0.68% and 3.3% in test [7]; -2.31% and 0.31% in test [8]; 19% and 6.37% in [9]; -1.93% and 2.95% in test [10].
As to `OCCCNc1nccc(-c2c(-c3ccc(F)cc3)nn3cc(C(F)(F)F)ccc23)n1`, the inhibition in test [1] was 1.07%; in [2], 1.2%; in test [3], 1.1%; in [4], 2.9%; in test [5], 2.72%; in test [6], 4.77%. Also, the inhibition in test [7] was 6.39%; in test [8], -6.14%; in test [9], 4.7%; in test [10], 0.87%.
`CN1CCC(n2cnc(-c3ccc(F)cc3)c2-c2ccnc(NCCO)n2)CC1`: the inhibition amounted to 2.02% in test [1]; 2.35% in [2]; 6.67% in test [3]; 4.76% in test [4]; 5.91% in test [5]; 2.5% in test [6]. For the same compound, the inhibition in test [7] was 2.52%; in test [8] it was -3.21%; in [9], 2.05%; in test [10], 1.7%.
In the case of `Nc1ncnc2occ(-c3ccc(NC(=O)Nc4cc(C(F)(F)F)ccc4F)cc3)c12`, the inhibition in test [1] is 89.2% and 97%; in test [2], 54.8% and 40.6%; in test [3] it was 90.7% and 88.5%; in test [4] it was 52.9% and 39.5%; in [5], 92.8% and 85.3%; in test [6], 3.14% and 1.59%. Also, the inhibition is 5.09% and 0.12% in test [7]; -1.29% and 0.57% in [8]; 21.4% and 7.71% in test [9]; 3.16% and -1.11% in test [10].
